104 molecules from PubChem BioAssay AID1209 (Sanford-Burnham Center for Chemical Genomics, 2008) can be followed below.

The campaign covered roughly 190,000 compounds. About 810 (0.43%) were called active. This is one part of a sample in which actives are shown more often than they occur. Rule as the data show it: active = inhibition above about 50%; inactive = the rest.

In this test the target is Mannose-6-phosphate isomerase (Homo sapiens) (UniProt P34949). In words: inhibitors of human PMI, primary screen, biochemical, fluorescence intensity, coupled assay (AID 1209).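 Also: plate controls were DMSO vehicle for no effect and wells lacking substrate for full effect.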 To be noted: purified PMI enzyme, at 20 µM, active compounds read high.
Mannose-6-phosphate isomerase (Homo sapiens), sequence (P34949 whole entry, looked up): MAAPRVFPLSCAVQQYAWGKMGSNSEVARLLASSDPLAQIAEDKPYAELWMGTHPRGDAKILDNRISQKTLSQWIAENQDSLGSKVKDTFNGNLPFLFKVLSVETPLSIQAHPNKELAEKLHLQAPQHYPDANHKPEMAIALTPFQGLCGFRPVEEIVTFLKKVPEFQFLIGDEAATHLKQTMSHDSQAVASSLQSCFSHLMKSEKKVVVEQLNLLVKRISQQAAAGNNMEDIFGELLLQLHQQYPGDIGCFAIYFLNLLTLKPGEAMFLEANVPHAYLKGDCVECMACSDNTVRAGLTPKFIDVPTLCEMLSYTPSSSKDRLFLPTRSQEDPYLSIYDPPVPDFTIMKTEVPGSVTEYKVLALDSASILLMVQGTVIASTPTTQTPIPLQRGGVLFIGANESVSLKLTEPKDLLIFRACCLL
The inhibition is the change of the read-out against control, counted positive when it falls. Take `CC(C)=C1C2CCC1C1C(=O)N(c3nccs3)C(=O)C21` (centres undefined): the inhibition is -3.3% (inactive).
With `COc1ccc2c(c1)CC/C(=C/c1ccco1)C2=O`, the inhibition is 33.2% (inactive).
Next, `c1ccc(C2COC(c3cccs3)=N2)cc1` (centres undefined): 9.4% (inactive); `COc1ccc(N2CSC3=C(C#N)C(c4ccc(OC)c(OC)c4)CC(=O)N3C2)c(OC)c1` (centres undefined): 39.1% (inactive).
Next, `Cc1c(C(=O)N/N=C/c2ccc(-c3ccccc3[N+](=O)[O-])o2)sc(N)c1C#N`: 55.1% (active); `COc1ccc(-c2csc(Nc3ccc(S(=O)(=O)Nc4cc(C)on4)cc3)n2)cc1C`: 18.4% (inactive); `C[C@@H]1C=C(C(=O)O)O[C@H](OCc2ccc(CO)cc2)C1`: 6% (inactive).
Next, `O=C(CCc1ccc(S(=O)(=O)N2CCOCC2)cc1)N/N=C/c1ccc(O)c(O)c1O`: 57.6% (active); `COc1cc(CNc2ccc3[nH]c(=O)[nH]c3c2)ccc1OCC(=O)NC(C)(C)C`: 82.4% (active); `COC(=O)c1cccc(-n2[nH]nnc2=S)c1`: 64.8% (active).
Take `CC(C)(C)NC(=O)COC(=O)/C=C/c1ccccc1[N+](=O)[O-]`: the inhibition is 1.1% (inactive).
Next, `O=C(Nc1ccc(F)cc1)Nc1ccc(N2CCOCC2)c2nonc12`: 15.4% (inactive).
On to `Cc1cc(C)c(O)c(N)c1`, for which the inhibition is 33.4% (inactive).
Next, `Cc1ccc2c(c1)sc[n+]2Cc1ccccc1`: -11.9% (inactive); `COC(=O)c1sc(=S)n(-c2cccc(Cl)c2)c1N`: 75.9% (active).
On to `CC1(C)Oc2cc(N)c([N+](=O)[O-])cc2O1`, for which the inhibition was 17.5% (inactive).
Next, `Cc1cc(C)n2nc(SCCOc3ccccc3F)nc2n1`: -4.9% (inactive); `CC1=CC(=O)c2ccccc2C1=O`: -57.7% (inactive); `COc1ccc(C(=O)NC(=S)NCC2CCCO2)cc1` (centres undefined): 2.8% (inactive).
Next, `COc1cccc(CNc2ccc(N3CCC(C)CC3)cc2)c1OC`: 67.3% (active); `COc1ccccc1/C=C/C(=O)Nc1cccc(S(=O)(=O)NC2=NCCCCC2)c1`: -3.7% (inactive).
Next, `O=C(CN1C(=O)c2ccccc2S1(=O)=O)Nc1ccc(S(=O)(=O)N2CCCCCC2)cc1`: 18.7% (inactive); `CC(NC(=O)NC12CC3CC(CC(C3)C1)C2)c1ccc2c(c1)OCO2` (centres undefined): -7.3% (inactive).
In the case of `c1ccc(-c2csc(Nc3ncccn3)n2)cc1`, the inhibition was -2.2% (inactive).
Next, `Cc1cccc(NC(=O)C2CCN(S(=O)(=O)c3c(C)nn(C)c3C)CC2)n1`: 8.4% (inactive); `CS(=O)(=O)Nc1ccc2[nH]c(=O)[nH]c2c1`: 3.3% (inactive).
Next, `COc1ccc(C(=O)Nc2c(Cl)cc(Cl)cc2C(=O)NCCN2CCOCC2)cc1`: 2.6% (inactive); `O=C(Oc1ccc(-c2cnc3ccccc3n2)cc1)c1ccco1`: 0.2% (inactive).
Next, `CCC(=O)n1nc(-c2cccnc2)nc1NCc1ccc(OC)cc1`: 8.8% (inactive).
For the molecule `CCc1nnc(NC(=O)c2ccc(S(=O)(=O)N3CCN(Cc4ccccc4)CC3)cc2)s1`, the inhibition was -1.5% (inactive).
Next, `O=C(NCCO)C1CCN(S(=O)(=O)c2ccc(F)cc2)CC1`: 10.2% (inactive); `CCN(CC)S(=O)(=O)c1ccc(N2CCCC2)c(NS(=O)(=O)c2ccc(OC)cc2)c1`: -1.6% (inactive).
Next, `COc1cc(CNc2ccc3[nH]c(=O)[nH]c3c2)cc(Br)c1OCC(=O)NC(C)(C)C`: 29.5% (inactive); `O=c1c2ccccc2sn1-c1cc(S(=O)(=O)N2CCOCC2)ccc1N1CCOCC1`: 104% (active).
In the case of `Nc1ccc2nn(-c3ccccc3)nc2c1`, the inhibition is 35.7% (inactive).
Next, `CC(C)(C)NC(=O)NC(=O)Cn1ccsc1=N`: 5.2% (inactive); `Cc1cc(N/N=C/c2ccccc2)nc(NCc2ccccc2)n1`: 21.5% (inactive).
Next, `Oc1ccc(F)c2cccnc12`: 50.9% (active); `Cc1ccc2nc(C)c(C(=O)N/N=C/c3ccc(C(=O)O)cc3)cc2c1`: 13.8% (inactive); `COC(=O)c1ccccc1N/C=C1\CCc2c(c(C)nn2-c2ccccn2)C1=O`: 85.2% (active).
Next, `CCOC(=O)c1c(NC(=S)Nc2ccc(Cl)cc2)sc(C)c1C`: -3.5% (inactive); `CC(/C=C/c1ccccc1)NC(N)=O` (centres undefined): -3.3% (inactive).
In the case of `COc1cc(/C=N/NC(=O)c2cc3ccccc3cc2O)ccc1OCCN1CCCCC1`, the inhibition was 73.9% (active).
Next, `CCOC(=O)N1CCN(C(=O)c2ccc(S(=O)(=O)NCc3ccco3)cc2)CC1`: -4.2% (inactive).
Next, `Cc1ccc(NC(=O)CSc2nnc(-c3ccncc3)n2C)cc1S(=O)(=O)N1CCOCC1`: -7.6% (inactive); `O=C(CCc1nc2ccccc2[nH]c1=O)OCC(=O)c1ccc(Cl)cc1`: 2.3% (inactive); `CCOC(=O)c1c(C)oc2c1c(C(c1cccnc1)N1CCCCC1)c(O)c1ccccc12` (centres undefined): 28.2% (inactive).
Next, `CCOC(=O)c1sc(NC(=O)CSc2n[nH]c(-c3ccccc3)n2)c(C#N)c1C`: 51.7% (active); `CCOc1ncccc1C(=O)Nc1nc(SC)ns1`: -7% (inactive); `Oc1ccc(/C=N/Nc2ccc(C(F)(F)F)cn2)cc1`: -2.8% (inactive).
Regarding `CC1Cc2ccccc2N1C(=O)CSc1nnc(-c2ccc(S(=O)(=O)N3CCOCC3)cc2)n1C` (centres undefined), the inhibition is -0.3% (inactive).
Next, `O=C(Cn1nc(C(F)F)cc1C(F)F)N/N=C/c1ccc2c(c1)OCO2`: 92.9% (active).
Next, `NC1=Nc2cccc3cccc1c23`: 12.8% (inactive); `NC(=S)Nc1cccc2cc3ccccc3cc12`: -8.8% (inactive).
Next, `COc1ccnc(Oc2ccc(Cl)cc2)c1C#N`: -5.9% (inactive); `COc1ccc(-c2[nH]c3ccccc3c2SCCNC(=O)c2ccccc2)cc1`: 7.4% (inactive); `CC(C)(O)C1Cc2cc(/C=C/C(=O)O)c(O)cc2O1` (centres undefined): 94.4% (active).
As for `Cc1sc(NC(=O)c2ccccc2)c(C(=O)NC(C)C)c1C`, the inhibition is 2.2% (inactive).
Next, `CC1=C(CC(=O)c2ccc(Cl)cc2)C(=O)c2ccccc2C1=O`: -15.5% (inactive); `CCOc1ccc(Br)cc1S(=O)(=O)Nc1ccc(N2CCOCC2)cc1`: 12% (inactive).
Next, `CN(Cc1ccccc1)C(=S)Nc1cccnc1`: 0.8% (inactive); `CN1CCN(C(=O)c2sc(=S)n(-c3ccccc3)c2N)CC1`: 2.8% (inactive).
With `C=CCSc1nnc(C)n1-c1ccc(Cl)cc1`, the inhibition is 21.9% (inactive).
As for `O=C(Nc1ccc(N=Nc2ccccc2)cc1)c1cccc(Cl)c1`, the inhibition was 7.7% (inactive).
Next, `C=CCSc1nc2sc3c(c2c(=O)n1CC)CCc1ccccc1-3`: 71.8% (active).
Next, `Oc1c(/C=N/c2ncn[nH]2)ccc2ccccc12`: 14.9% (inactive); `CCOC(=O)c1c(-c2cccs2)csc1NC(C)=O`: 7.1% (inactive); `CN(C)CCCNS(=O)(=O)c1ccc(Cl)s1`: 0% (inactive).
Next, `COC(=O)CCC(=O)Nc1cc(S(=O)(=O)Nc2ccc(Cl)cc2)ccc1N1CCOCC1`: 21.8% (inactive); `CCN(CC)c1ccc(NC(=S)Nc2ccc(F)cc2)cc1`: 53.4% (active); `O=[N+]([O-])c1ccc2c(c1)ncn2-c1ccccc1`: -3.3% (inactive).
In the case of `COc1cc(N=C2C(=O)N3c4c(cccc42)C(C)=CC3(C)C)cc(OC)c1`, the inhibition was 34.1% (inactive).
Next, `COc1ccccc1NC(=O)N(Cc1cccs1)Cc1cc2cc3c(cc2[nH]c1=O)OCO3`: 9.9% (inactive).
Next, `O=C(NNC(=O)c1cc(OCC(F)(F)F)ccc1OCC(F)(F)F)c1ccc(Cl)c(Cl)c1`: 16.5% (inactive); `COC(=O)C1=C(C(=O)OC)SC2(S1)C(C(=O)OC)=C(C(=O)OC)SC1=C2c2cc(C)ccc2NC1(C)C`: 57% (active).
Turning to `NC(=O)c1cc2cc(Cc3ccccc3Cl)ccc2oc1=O`, the inhibition was -1.2% (inactive).
In the case of `Cc1cc(O)c2c(c1)C(O)(C1OC(CO)C(O)C(O)C1O)c1cccc(O)c1C2=O` (centres undefined), the inhibition was 2% (inactive).
Regarding `CCOC(=O)c1c(NC(=O)Nc2ccccc2)sc(C)c1C`, the inhibition is 12.6% (inactive).
Next, `Cc1ccc(C)c(N2CCN(C(c3ccc(N(C)C)cc3)c3nnnn3C(C)(C)C)CC2)c1` (centres undefined): 12.6% (inactive); `O=C1CC(c2ccc(O)cc2)Oc2cc(O)cc(O)c21` (centres undefined): 11.5% (inactive).
Next, `Cc1ccc(C(=O)Nc2sc(C)c(C)c2C(=O)c2ccccc2)cc1`: 50.2% (active); `CCOC(=O)c1cc(-c2ccccc2)sc1NC(=O)c1ccc(OC)c(OC)c1`: 42.1% (inactive); `O=[N+]([O-])c1cccc(-c2nc3ccc([N+](=O)[O-])cc3[nH]2)c1`: -13.7% (inactive).
Next, `O=C(O)CSc1nnc(Cn2nnc3ccccc32)n1CCc1ccccc1`: -12.5% (inactive); `COc1ccc(OCC(=O)O/N=C(\N)Cc2cccs2)cc1`: 3.7% (inactive); `Cc1ccc2c(c1)cc(CN(Cc1ccco1)C(=O)COc1ccccc1)c1nnnn12`: -0.9% (inactive).
`O=C(CSc1ccc(-c2ccccn2)nn1)c1ccccc1`: the inhibition is -14.4% (inactive).
Next, `CC1(c2ccc([N+](=O)[O-])cc2)CC(C)(C)N(C(=O)c2ccccc2)c2ccccc21` (centres undefined): 15.2% (inactive); `CC(=O)c1cc2c(=O)c3cc(C)ccc3oc2nc1C`: 3.2% (inactive); `CNc1nc2[nH]c(=O)c3c(c2s1)OC(N)=C(C#N)C3c1ccccc1` (centres undefined): 43.5% (inactive).
Next, `Oc1ccc(C2N=C(c3ccccc3)NC(c3ccccc3)=N2)cc1`: 3.9% (inactive).
As for `CCc1c(C)nc2ncnn2c1NC1CCCc2ccccc21` (centres undefined), the inhibition was 15% (inactive).
Next, `C=CCn1c(NC(=O)c2ccc(Br)o2)c(C(=O)OCC)sc1=S`: 50.7% (active); `CCCCCCC1CC(=O)NC(=S)N1` (centres undefined): 4.8% (inactive).
Next, `COc1cc(CNc2ccc(CNc3ncn[nH]3)cc2)ccc1OCC(=O)NC(C)(C)C`: 0.6% (inactive).
Consider `COc1ccc(OC)c(C2CC(=O)N3CN(c4cccc(Cl)c4)CSC3=C2C#N)c1` (centres undefined), for which the inhibition was 16.5% (inactive).
On to `O=C(COC(=O)[C@@H]1CCCN1S(=O)(=O)c1ccccc1F)Nc1ccc(OC(F)F)cc1`, for which the inhibition is 9.6% (inactive).
Next, `O=C(c1cc(-c2ccco2)on1)N1CCN(c2ccccc2)CC1`: 53.5% (active); `Cc1sc(NC(=S)Nc2ccc(F)cc2)c(C(N)=O)c1C`: 51.8% (active); `CC(=O)Oc1cccc(N2C(=O)c3ccc(C(=O)O)cc3C2=O)c1`: -31.5% (inactive).
`O=c1[nH]c(-c2ccccn2)nc2ccccc12`: the inhibition is 19.5% (inactive).
`Cc1ccc(CCNc2ccccc2C)cn1`: the inhibition is -6.3% (inactive).
With `C/C(=N\NC(=O)COc1ccc(C#N)cc1)c1ccccc1OC(F)F`, the inhibition is 1% (inactive).
Next, `Cc1ccc(NCc2ccc(O)c3ncccc23)cc1C`: 55.8% (active).
